Experimental data reported in PubChem BioAssay (NCATS).
“And” between values parts separate entries of the source, which are not always exact repeats. Equal entries are not always repeated. Inconclusive results are not listed. More than one record can exist for a structure, and the calls need not agree. The source made the active and inactive calls. Calls come from the whole dose curve; as a rule, active = well fitted inhibition curve with a large enough effect; inconclusive = small, poorly fitted or top-dose-only effect; inactive = flat fitted curve, though single readings scatter.

Columns and labels:
TAB109 = test: qHTS profiling for inhibitors of Plasmodium falciparum proliferation (AID 504749);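 note: 0% = DMSO vehicle and full inhibition = artemisinin control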; settings: P. falciparum in erythrocytes, SYBR Green DNA, 72 h; series mostly up to 28.7 µM
How it was run: (§1)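 Each compound contacts P. falciparum-infected red blood cells for 72 h at 37 C; lysis buffer (Tris, EDTA, saponin, Triton X, SYBR Green I) is added and fluorescence measured next morning; values normalized to controls.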

W2 = test: as above; settings: P. falciparum in erythrocytes, SYBR Green DNA, 72 h; series mostly up to 28.7 µM
How it was run: as §1

CRL-7250 = normal cell line; test: Cytotoxic Profiling of Annotated Libraries Using Quantitative High-Throughput Screening (AID 1296008); settings: Five cell lines viability, CellTiter-Glo ATP luminescence, 48-72 h; max response: stronger effect = lower value; note: potency is the fitted concentration of half-maximal effect; for max response: % is set by controls: 0 for no effect and ±100 for the full control effect
How it was run: (§2)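 Cells exposed to compounds for 48 or 72 hr at 37 degrees Celsius. Viability read as ATP-coupled luminescence with CellTiter-Glo after 10 min at room temperature.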

HEK293 = test: as above; settings: Five cell lines viability, CellTiter-Glo ATP luminescence, 48-72 h; max response: stronger effect = lower value
How it was run: as §2

HaCat [1] = test: as above; settings: Five cell lines viability, CellTiter-Glo ATP luminescence, 48-72 h; max response: stronger effect = lower value
How it was run: as §2

KB-3-1 = test: as above; settings: Five cell lines viability, CellTiter-Glo ATP luminescence, 48-72 h; max response: stronger effect = lower value
How it was run: as §2

NIH3T3 [2] = test: as above; settings: Five cell lines viability, CellTiter-Glo ATP luminescence, 48-72 h; max response: stronger effect = lower value
How it was run: as §2

HACAT [3] = test: qHTS assay to identify novel small-molecules to repurpose for Merkel cell carcinoma treatment (AID 1296009); settings: MCC and control cell lines, CellTiter-Glo viability, 72 h; at 44.8 µM (top of the series) unless noted; note: potency is the fitted concentration of half-maximal effect
How it was run: (§3)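 Dose-response viability screen; 72 hr exposure at 37 degree celsius; CellTiter-Glo added, 10 min room temperature, luminescence read; RLUs scaled between no-cell and DMSO wells.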

MCC-13 = test: as above; settings: MCC and control cell lines, CellTiter-Glo viability, 72 h; series mostly up to 46 µM
How it was run: as §3

MCC-26 = test: as above; settings: MCC and control cell lines, CellTiter-Glo viability, 72 h; series mostly up to 46 µM
How it was run: as §3

MKL-1 = test: as above; settings: MCC and control cell lines, CellTiter-Glo viability, 72 h; series mostly up to 46 µM
How it was run: as §3

MKL-2 = test: as above; settings: MCC and control cell lines, CellTiter-Glo viability, 72 h; series mostly up to 46 µM
How it was run: as §3

NIH3T3 [4] = test: as above; settings: MCC and control cell lines, CellTiter-Glo viability, 72 h; at 44.8 µM (top of the series) unless noted
How it was run: as §3

UISO = test: as above; settings: MCC and control cell lines, CellTiter-Glo viability, 72 h; series mostly up to 46 µM
How it was run: as §3

PC26 = test: qHTS profiling for inhibitors of Plasmodium falciparum proliferation (AID 504749);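 note: 0% = DMSO vehicle and full inhibition = artemisinin control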; settings: P. falciparum in erythrocytes, SYBR Green DNA, 72 h; series mostly up to 28.7 µM
How it was run: as §1

PC49 = test: as above; settings: P. falciparum in erythrocytes, SYBR Green DNA, 72 h; series mostly up to 28.7 µM
How it was run: as §1

SC27B = test: as above; settings: P. falciparum in erythrocytes, SYBR Green DNA, 72 h; series mostly up to 28.7 µM
How it was run: as §1

TAB113 = test: as above; settings: P. falciparum in erythrocytes, SYBR Green DNA, 72 h; series mostly up to 28.7 µM
How it was run: as §1

TAB165 = test: as above; settings: P. falciparum in erythrocytes, SYBR Green DNA, 72 h; series mostly up to 28.7 µM
How it was run: as §1
Note: nearly all actives have a fitted effect of over 60% in size.

O=C1CCc2cc(OCCCCc3nnnn3C3CCCCC3)ccc2N1
inactive: Potency (TAB109) | Potency (W2) | max response (CRL-7250) -14.2% and -108% | max response (HEK293) -7.13% | outcome (HaCat [1]) | max response (KB-3-1) -0.483% and -0.724% | outcome (NIH3T3 [2]) | outcome (HACAT [3]) | Potency (MCC-13) | Potency (MCC-26) | Potency (MKL-1) | Potency (MKL-2) | outcome (NIH3T3 [4]) | Potency (UISO)

COc1ccc(-c2ccc3c(N4CCOC[C@H]4C)nc(N4CCOC[C@H]4C)nc3n2)cc1CO
active: Potency (CRL-7250) 9.3 nM | Potency (HEK293) 16.6 nM | Potency (KB-3-1) 11.8 nM | Potency (NIH3T3 [2]) 66.2 nM

C[C@]12CC[C@H](O)CC1=CC[C@@H]1[C@H]2CC[C@]2(C)C(c3cccnc3)=CC[C@H]12
inactive: outcome (CRL-7250) | max response (HEK293) -4.02% | max response (KB-3-1) -14.4% | max response (NIH3T3 [2]) 0.502% | outcome (HACAT [3]) inactive [at 17.4 µM] | Potency (MCC-13) | Potency (MCC-26) | Potency (MKL-1) | Potency (MKL-2) | Potency (UISO)

COc1cc2c(cc1OC)CN(CCc1ccc(NC(=O)c3cccc4c(=O)c5cccc(OC)c5[nH]c34)cc1)CC2
active: Potency (HEK293) 11.8 µM and 7.31 µM | Potency (MKL-2) 16.6 µM
inactive: max response (CRL-7250) 0.448% and -2.79% | max response (KB-3-1) 4.69% and -0.508% | max response (NIH3T3 [2]) 3.98% | outcome (NIH3T3 [2]) | outcome (HACAT [3]) | Potency (MCC-13) | Potency (MCC-26) | Potency (MKL-1) | outcome (NIH3T3 [4])

NCCc1ccc(O)c(O)c1
18.7 µM (active) and inactive: Potency (MKL-2)
inactive: Potency (PC26) | Potency (PC49) | Potency (SC27B) | Potency (TAB109) | Potency (TAB113) | Potency (TAB165) | max response (CRL-7250) 1.67% and -14% | max response (HEK293) -42.9% | max response (KB-3-1) -3.12% and 0.713% | max response (NIH3T3 [2]) 2.44% and -9.95% | outcome (HACAT [3]) | Potency (MCC-26)
inactive and 5.31 µM (active): Potency (MCC-13)
inactive and 23.7 µM (active): Potency (MKL-1)
inactive and 18.8 µM (active): Potency (UISO)

CCCn1c(=O)c2[nH]c(C34CC5CC3C[C@@H](C5)C4)nc2n(CCC)c1=O
inactive: outcome (CRL-7250) | max response (HEK293) -11% | max response (HaCat [1]) 4.8% | max response (KB-3-1) 5.05% | max response (NIH3T3 [2]) -0.656% | Potency (MCC-13) | Potency (MCC-26) | Potency (MKL-1) | Potency (MKL-2) | Potency (UISO)
